The record followed here is article PMC4336329 (PLoS ONE, 2015).

Out of some 310,000 compounds screened, about 14,000 (4.5%) showed an effect of 50% or more. The effect is printed as a negative number. For the sample, strong results were picked, then their nearest neighbours and some compounds at random.
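Also: peak tail current of the secondary pulse compared with the same well before compound.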

The test deals with human ether-à-go-go-related gene (hERG) potassium channel (human, UniProt Q12809). Nature of the test: primary screen, population patch clamp on CHO cells stably expressing hERG; higher = less effect of the substance.
human ether-à-go-go-related gene (hERG) potassium channel, sequence (Q12809 whole entry, looked up): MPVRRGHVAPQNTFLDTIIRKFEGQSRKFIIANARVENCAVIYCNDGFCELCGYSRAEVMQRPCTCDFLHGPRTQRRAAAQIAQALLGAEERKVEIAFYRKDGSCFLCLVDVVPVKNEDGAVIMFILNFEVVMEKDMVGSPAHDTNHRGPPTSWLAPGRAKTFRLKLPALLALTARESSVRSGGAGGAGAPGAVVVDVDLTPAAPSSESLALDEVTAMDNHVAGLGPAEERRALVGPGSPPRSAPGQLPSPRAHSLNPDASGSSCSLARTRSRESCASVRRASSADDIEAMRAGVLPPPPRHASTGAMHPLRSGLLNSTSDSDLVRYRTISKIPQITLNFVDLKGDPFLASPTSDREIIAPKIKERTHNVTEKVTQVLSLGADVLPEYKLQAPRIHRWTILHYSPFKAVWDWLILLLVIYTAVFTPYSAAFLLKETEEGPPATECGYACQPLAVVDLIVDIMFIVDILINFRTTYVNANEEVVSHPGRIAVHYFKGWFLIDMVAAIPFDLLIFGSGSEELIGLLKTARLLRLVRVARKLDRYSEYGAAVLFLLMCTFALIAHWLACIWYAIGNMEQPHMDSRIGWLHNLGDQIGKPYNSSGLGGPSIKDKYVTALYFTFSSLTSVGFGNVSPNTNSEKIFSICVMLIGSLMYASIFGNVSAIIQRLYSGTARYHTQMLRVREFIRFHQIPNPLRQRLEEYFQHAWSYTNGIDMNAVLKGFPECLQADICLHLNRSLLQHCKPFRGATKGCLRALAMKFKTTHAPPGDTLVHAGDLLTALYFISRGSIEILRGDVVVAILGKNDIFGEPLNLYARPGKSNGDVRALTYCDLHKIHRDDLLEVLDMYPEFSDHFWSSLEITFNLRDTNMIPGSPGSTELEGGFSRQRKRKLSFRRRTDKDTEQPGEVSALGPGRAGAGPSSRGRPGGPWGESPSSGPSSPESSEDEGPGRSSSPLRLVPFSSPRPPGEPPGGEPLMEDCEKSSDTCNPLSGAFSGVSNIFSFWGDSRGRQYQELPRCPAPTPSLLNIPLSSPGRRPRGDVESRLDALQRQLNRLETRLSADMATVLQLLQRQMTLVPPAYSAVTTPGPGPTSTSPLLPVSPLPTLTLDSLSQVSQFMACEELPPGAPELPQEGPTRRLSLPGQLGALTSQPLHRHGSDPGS
Regarding `COc1ccc(NC(=O)CC2C(=O)N(c3ccccc3)C(=O)N2CCc2cccs2)cc1` (centres unmarked), the “hERG current change (%, negative = inhibition) at 10uM” value is -32.9%.

As to `CCOc1ccccc1C1CC(=O)Nc2c1c(=O)n(C)c(=O)n2C` (centres unmarked), the “hERG current change (%, negative = inhibition) at 10uM” value was 7.34%. `COc1ccc2oc(C(=O)c3ccccc3)c(N)c2c1`: the “hERG current change (%, negative = inhibition) at 10uM” value is given as 4.76%. Turning to `COc1ccc(N2CCN(CCCNC(=O)Cn3c(=O)c4cccn4c4ccccc43)CC2)cc1`, the “hERG current change (%, negative = inhibition) at 10uM” value came out at -43.7%. For `O=C(CSc1ccc2nnc(-c3ccccn3)n2n1)Nc1ccccc1`, the “hERG current change (%, negative = inhibition) at 10uM” value is on record as -23.4%.

For the molecule `O=C(CCN1C(=O)C2C3CCC(C3)C2C1=O)OCC(=O)c1ccccc1` (centres unmarked), the “hERG current change (%, negative = inhibition) at 10uM” value is 9.98%. The same measure for `Cc1ccc(C)c(OCc2nc3ccc(S(=O)(=O)Nc4c(C)n(C)n(-c5ccccc5)c4=O)cc3[nH]2)c1`: 7.31%. Regarding `COc1ccc(-c2nn(CCC#N)cc2C(=O)Nc2cccc(C(=O)O)c2)cc1OC`, the “hERG current change (%, negative = inhibition) at 10uM” value is given as 20.9%. For the molecule `O=C(CSc1nnc(-c2cccnc2)n1-c1ccccc1)Nc1ccc2c(c1)OCO2`, the “hERG current change (%, negative = inhibition) at 10uM” value turned out to be -6.74%. The same measure for `CCCCCC(=O)NNC(=O)c1c(O)c2ccccc2n(CC)c1=O`: -13.5%; for `CCCCOC(=O)Cn1c(=O)n(CC(=O)OCCCC)c2cc(C)ccc21`: -69.4%. The same measure for `CCCN(CCC)CCNC(=O)c1cc2c(-c3ccccc3F)nn(C)c2s1`: -47.2%; for `Cc1cccc(CCNC(=O)C2CCCN(c3ncnc4c3nc3n4CCCCC3)C2)c1` (centres unmarked): -59.8%. The same measure for `Cc1ccc(S(=O)(=O)N2CCN(C(=O)c3ccco3)CC2)c(C)c1`: -7.22%. For the molecule `N#CCCn1cc(C(=O)Nc2ccccc2Cl)c(-c2ccc([N+](=O)[O-])cc2)n1`, the “hERG current change (%, negative = inhibition) at 10uM” value is listed as -64.4%. The same measure for `Cc1cc(C(c2nnnn2Cc2ccccc2)N2CCOCC2)c(C)n1-c1ccc2c(c1)OCO2` (centres unmarked): -32.1%; for `O=C(NCc1ccco1)c1ccc(Cl)c(S(=O)(=O)N2CCCC2)c1`: -9.61%. The same measure for `O=C(CNC(=O)c1cccc(OC(F)F)c1)OCc1cc(=O)n2cc(Br)ccc2n1`: -55.2%. Turning to `O=C(NCC(c1ccco1)N1CCc2ccccc2C1)C(=O)Nc1cc(F)ccc1F` (centres unmarked), the “hERG current change (%, negative = inhibition) at 10uM” value was -52.3%. The same measure for `CN1CCN(CCc2nc3cc(NC(=O)COc4ccc(Cl)cc4)ccc3n2C)CC1`: -61%; for `Cl.OC(CCCCN1CCCCC1)c1ccccc1` (centres unmarked): -18.1%; for `COCCn1cnc2c(c1=O)c1nc3ccccc3nc1n2/N=C/c1ccco1`: -7.29%. The same measure for `Cc1ccc(C(C(=O)NC2CCCCC2)N(Cc2ccco2)C(=O)C2COc3ccccc3O2)o1` (centres unmarked): -6.27%; for `N#CC1=CN(Cc2ccccc2)C=C(/C=N/Nc2ccccc2)C1`: -5.72%; for `O=C(CN(C(=O)c1csnn1)c1cccc2ccccc12)NCc1ccccc1`: 0.271%.

In the case of `CS(=O)(=O)c1nc(S(=O)(=O)c2ccc(Cl)cc2)c(N2CCOCC2)s1`, the “hERG current change (%, negative = inhibition) at 10uM” value amounted to 12.1%.

With `COC(=O)C1=C(c2ccc(C(C)=O)cc2)C[C@@H]2CC[C@H]1N2C(=O)NCc1ccc(C(F)(F)F)cc1`, the “hERG current change (%, negative = inhibition) at 10uM” value was determined as 30%. Regarding `O=C(Nc1ccccc1)/C(=C/c1cccnc1)NC(=O)c1ccco1`, the “hERG current change (%, negative = inhibition) at 10uM” value is -4.49%. The same measure for `C=CCn1c(CNC(=O)c2cccs2)nnc1SCC(=O)c1ccc(Br)cc1`: -19.3%; for `CC1(C)CC(=O)c2cnc(NCC3CCCO3)nc2C1` (centres unmarked): 7.24%. The same measure for `CC1=NN(C(=O)c2ccc(Cn3nc(C)c([N+](=O)[O-])c3C)o2)C(O)(C(F)(F)F)C1` (centres unmarked): -52.8%; for `O=C(Cc1ccccc1)Nc1cc([N+](=O)[O-])ccc1N1CCOCC1`: -36.2%; for `CCOC(=O)CC(NC(=O)C1c2ccccc2Oc2ccccc21)c1ccc(C)cc1` (centres unmarked): 5.66%. The same measure for `O=C(Nc1cccc(Cl)c1)N1CCC(CO)(CCOc2ccccc2)CC1`: -58.6%; for `COCCC(=O)N1CCCC(C(=O)c2ccc(Oc3ccccc3)cc2)C1` (centres unmarked): -79.3%; for `CC1(C)CC(=O)N(CC(=O)NC2CCCC2)c2ccccc2S1(=O)=O`: 11.7%. Regarding `Cc1onc(-c2ccccc2)c1C(=O)OCC(=O)Nc1ccc(C#N)cc1`, the “hERG current change (%, negative = inhibition) at 10uM” value was determined as -27.7%. The same measure for `CC(C)(C)n1nnnc1C(c1cccc(C#N)c1)N1CCCCCC1` (centres unmarked): -4.75%; for `O=C(NCC1CCN(Cc2ccccc2F)CC1)Nc1ccccc1F`: -22.5%; for `COc1ccc(CCNc2c3ccccc3nc3ccccc23)cc1OC.Cl`: -69.7%. The same measure for `CCCC[n+]1ccc(-c2nc3ccc([N+](=O)[O-])cc3[nH]2)cc1`: -59.5%. The same measure for `Cc1ccc(-c2noc(CCC(=O)NCCN3CCN(Cc4ccccc4)CC3)n2)cc1`: -49%; for `CC(=O)N1CCN(Cc2nc3cc(Cl)ccc3c(=O)[nH]2)CC1`: -31.7%; for `Cc1cccc(NC(=O)c2nc[nH]c2C(=O)NCC(=O)OCc2ccccc2)c1`: 9.54%. Regarding `COc1ccc(-c2oc3ncnc(N)c3c2-c2ccccc2)cc1`, the “hERG current change (%, negative = inhibition) at 10uM” value was determined as 6.52%. The same measure for `COc1cc(NC(=O)C2CCCN(c3ncnc4c3nc3n4CCCCC3)C2)cc(OC)c1OC` (centres unmarked): -6.46%; for `COc1ccc(/C=N/NC(=O)c2c(C)nc3ccc(Br)cn23)cc1OC`: -0.597%; for `CCc1ccc(NC(=O)CSC2=C(C#N)C(c3ccco3)C3=C(CCCC3=O)N2)cc1` (centres unmarked): -1.71%. The same measure for `COc1cc(NC(=O)CN(C)S(=O)(=O)c2ccc3c(c2)CCC(=O)N3)cc(OC)c1`: -23.9%; for `Cc1cc(C(=O)OCC(=O)Nc2nccs2)c2ccccc2n1`: 1.22%; for `N#CCCN(Cc1cccnc1)C(=S)Nc1ccc(OC(F)F)cc1`: -78.2%. The same measure for `O=C(c1cccn2c(=O)c3cc(Br)ccc3nc12)N1CCN(c2ccccn2)CC1`: -33.6%; for `CCOc1ccc(-c2nnn(CC(=O)c3cc(OC)ccc3OC)n2)cc1`: -7.91%; for `COC(=O)C(C(=O)OC)=C(/C=C/C=C/N(C)C)N(C)C`: 13.9%.

In the case of `O=C(c1ccc([N+](=O)[O-])cc1)N1CCN(c2ncc(Br)cn2)CC1`, the “hERG current change (%, negative = inhibition) at 10uM” value is recorded as -32%.

As to `COCCCNC(=O)C1CCN(c2ccc(N3CCOCC3)nn2)CC1`, the “hERG current change (%, negative = inhibition) at 10uM” value was 10.1%. As to `Cc1nc(Nc2nc(-c3ccccc3)cc(=O)[nH]2)nc2ccccc12`, the “hERG current change (%, negative = inhibition) at 10uM” value came out at -3.73%. The same measure for `Nc1ccc(Cl)c[n+]1Cc1cccc2cccnc12.[Br-]`: -46.1%; for `COc1cccc(NC(=O)c2ccc(OC(F)(F)F)cc2)c1`: 1.07%. On to `COc1ccc(C(=S)N2CCCC2)cc1OC`, for which the “hERG current change (%, negative = inhibition) at 10uM” value was 2.36%. The same measure for `O=C(Nc1ccc(N2CCOCC2)c(F)c1)c1cccs1`: 1.9%; for `O=C1NC(c2ccccc2)=C(c2ccc3ccccc3n2)C(c2ccccc2)N1` (centres unmarked): 6.13%. In the case of `CCOc1ccc(N2CC(C(=O)N3CCCCC3)CC2=O)cc1` (centres unmarked), the “hERG current change (%, negative = inhibition) at 10uM” value worked out at 18.6%. The same measure for `O=C(CCc1ccccc1)NNC(=O)Cc1ccc(Cl)cc1`: 13.1%.

As for `COC(=O)c1cc(-c2c(-c3ccc4c(c3)OCO4)noc2-c2ccsc2)cc([N+](=O)[O-])c1`, the “hERG current change (%, negative = inhibition) at 10uM” value is 10.7%. On to `O=C(NCC(c1cccnc1)N1CCN(c2ccc(F)cc2)CC1)C1CCCCC1` (centres unmarked), for which the “hERG current change (%, negative = inhibition) at 10uM” value was -45.5%.

For `Cc1cc(N2CCN(C)CC2)nc2ccc(NC(=S)NCCCN3CCc4ccccc4C3)cc12`, the “hERG current change (%, negative = inhibition) at 10uM” value came to -26.5%. The same measure for `COC(=O)C[C@H]1c2cc(F)ccc2S(=O)(=O)N1c1ccccc1`: 8.82%. The same measure for `CCCN1CCN(c2ccc([N+](=O)[O-])cc2C#N)CC1`: -72%. The same measure for `CN(Cc1nccs1)C(=O)C1CCC(=O)N(CCc2ccc(Cl)cc2)C1` (centres unmarked): -81.5%; for `CC(=O)Cc1c(C(=O)O)c(C)nn1-c1ccccc1`: 21.5%; for `CC(C)N(Cc1ccccc1)C(=S)Nc1ccc(OC(F)F)cc1`: -56.7%. As to `O=C(CN1C(=O)NC2(CCCCCC2)C1=O)Nc1ccc2c(c1)CCC2`, the “hERG current change (%, negative = inhibition) at 10uM” value was determined as -5.72%. The same measure for `Cn1c(C(=O)NCCN2CCCCCC2)cc2c(=O)n(C)c3ccccc3c21`: -13.4%; for `Cc1ccc(-n2nc3c(c2NC(=O)c2ccc(OC(C)C)cc2)CS(=O)C3)cc1` (centres unmarked): -12.8%; for `CN1CCC(=O)N(CCSc2ccccc2)CC1`: -3.36%. The same measure for `COc1ccc(C(=O)N/C(=C\c2ccc3c(c2)OCO3)C(=O)N2CCOCC2)cc1`: 19.6%; for `O=C1c2cccc3cc([N+](=O)[O-])cc(c23)C(=O)N1CC1CCCO1` (centres unmarked): -8.56%; for `COc1ccccc1C(=O)NCCC(=O)N(C)CC(=O)Nc1ccc(Cl)cc1`: -31.9%. As for `Cn1c(SCC(=O)Nc2nc3c(s2)CCCC3)nnc1-c1ccccc1`, the “hERG current change (%, negative = inhibition) at 10uM” value came to -16.4%.
